What was measured:
Assay in all cases: PBM; 200 nM protein, PBS
Conditions in all cases: dsDNA, one strand shown
HOXC9 [1] = target: HOXC9 (Homo sapiens, UniProt P31274 178-260, K195R)
HOXC9 [2] = target: HOXC9 (Homo sapiens, UniProt P31274 178-260)
HOXC9 [3] = target: HOXC9 (Homo sapiens, UniProt P31274 178-260, R193K)
HOXB6 [4] = target: HOXB6 (Homo sapiens, UniProt P17509 132-218, K202E)
HOXC9 [5] = target: HOXC9 (Homo sapiens, UniProt P31274 178-260, R222W)
HOXB6 [6] = target: HOXB6 (Homo sapiens, UniProt P17509 132-218)
Chain of HOXB6 (Homo sapiens, UniProt P17509 132-218) (P17509 132-218): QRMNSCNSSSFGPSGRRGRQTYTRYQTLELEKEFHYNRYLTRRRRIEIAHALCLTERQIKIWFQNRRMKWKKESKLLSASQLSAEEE

HOXA2 [7] = target: HOXA2 (Homo sapiens, UniProt O43364 129-215, R185T)
Chain of HOXA2 (Homo sapiens, UniProt O43364 129-215, R185T) (O43364 129-215 R185T): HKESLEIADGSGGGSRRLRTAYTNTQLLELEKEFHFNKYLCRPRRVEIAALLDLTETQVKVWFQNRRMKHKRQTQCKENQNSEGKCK

ALX3 [8] = target: ALX3 (Homo sapiens, UniProt O95076 139-225, N203Q)
Chain of ALX3 (Homo sapiens, UniProt O95076 139-225, N203Q) (O95076 139-225 N203Q): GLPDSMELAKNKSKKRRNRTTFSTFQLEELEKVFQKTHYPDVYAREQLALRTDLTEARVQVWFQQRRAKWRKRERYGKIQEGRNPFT

HOXA2 [9] = target: HOXA2 (Homo sapiens, UniProt O43364 129-215, R185K)
Chain of HOXA2 (Homo sapiens, UniProt O43364 129-215, R185K) (O43364 129-215 R185K): as the sequence (O43364 129-215 R185T) above, with T57K counted along it

ALX3 [10] = target: ALX3 (Homo sapiens, UniProt O95076 139-225)
Chain of ALX3 (Homo sapiens, UniProt O95076 139-225) (O95076 139-225): as the sequence (O95076 139-225 N203Q) above, with Q65N counted along it

ALX3 [11] = target: ALX3 (Homo sapiens, UniProt O95076 139-225, L168Q)
Chain of ALX3 (Homo sapiens, UniProt O95076 139-225, L168Q) (O95076 139-225 L168Q): as the sequence (O95076 139-225 N203Q) above, with L30Q, Q65N counted along it

ALX3 [12] = target: ALX3 (Homo sapiens, UniProt O95076 139-225, L168V)
Chain of ALX3 (Homo sapiens, UniProt O95076 139-225, L168V) (O95076 139-225 L168V): as the sequence (O95076 139-225 N203Q) above, with L30V, Q65N counted along it

HOXA2 [13] = target: HOXA2 (Homo sapiens, UniProt O43364 129-215, Y150S)
Chain of HOXA2 (Homo sapiens, UniProt O43364 129-215, Y150S) (O43364 129-215 Y150S): as the sequence (O43364 129-215 R185T) above, with Y22S, T57R counted along it

ALX3 [14] = target: ALX3 (Homo sapiens, UniProt O95076 139-225, N203S)
Chain of ALX3 (Homo sapiens, UniProt O95076 139-225, N203S) (O95076 139-225 N203S): as the sequence (O95076 139-225 N203Q) above, with Q65S counted along it

HOXA2 [15] = target: HOXA2 (Homo sapiens, UniProt O43364 129-215)
Chain of HOXA2 (Homo sapiens, UniProt O43364 129-215) (O43364 129-215): as the sequence (O43364 129-215 R185T) above, with T57R counted along it

MSX2 [16] = target: MSX2 (Homo sapiens, UniProt P35548 130-214, R199I)
Chain of MSX2 (Homo sapiens, UniProt P35548 130-214, R199I) (P35548 130-214 R199I): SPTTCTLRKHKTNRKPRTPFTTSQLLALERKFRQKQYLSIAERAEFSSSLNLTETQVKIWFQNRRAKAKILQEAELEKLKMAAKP

MSX2 [17] = target: MSX2 (Homo sapiens, UniProt P35548 130-214)
Chain of MSX2 (Homo sapiens, UniProt P35548 130-214) (P35548 130-214): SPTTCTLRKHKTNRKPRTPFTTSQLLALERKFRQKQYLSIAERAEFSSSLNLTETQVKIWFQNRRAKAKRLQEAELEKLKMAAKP

MSX2 [18] = target: MSX2 (Homo sapiens, UniProt P35548 130-214, F161Y)
Chain of MSX2 (Homo sapiens, UniProt P35548 130-214, F161Y) (P35548 130-214 F161Y): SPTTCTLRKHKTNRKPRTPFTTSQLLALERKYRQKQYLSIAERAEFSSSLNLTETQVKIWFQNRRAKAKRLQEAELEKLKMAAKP

ALX1 [19] = target: ALX1 (Homo sapiens, UniProt Q15699 118-204, L144V)
Chain of ALX1 (Homo sapiens, UniProt Q15699 118-204, L144V) (Q15699 118-204 L144V): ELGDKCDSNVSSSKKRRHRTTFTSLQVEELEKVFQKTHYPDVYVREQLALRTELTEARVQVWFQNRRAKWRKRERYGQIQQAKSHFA

ALX1 [20] = target: ALX1 (Homo sapiens, UniProt Q15699 118-204, L144R)
Chain of ALX1 (Homo sapiens, UniProt Q15699 118-204, L144R) (Q15699 118-204 L144R): as the sequence (Q15699 118-204 L144V) above, with V27R counted along it

ALX1 [21] = target: ALX1 (Homo sapiens, UniProt Q15699 118-204)
Chain of ALX1 (Homo sapiens, UniProt Q15699 118-204) (Q15699 118-204): as the sequence (Q15699 118-204 L144V) above, with V27L counted along it

HOXD13 [22] = target: HOXD13 (Homo sapiens, UniProt P35453 263-343, T313R)
Chain of HOXD13 (Homo sapiens, UniProt P35453 263-343, T313R) (P35453 263-343 T313R): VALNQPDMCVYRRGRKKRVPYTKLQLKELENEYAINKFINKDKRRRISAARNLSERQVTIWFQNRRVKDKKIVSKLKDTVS

HOXD13 [23] = target: HOXD13 (Homo sapiens, UniProt P35453 263-343)
Chain of HOXD13 (Homo sapiens, UniProt P35453 263-343) (P35453 263-343): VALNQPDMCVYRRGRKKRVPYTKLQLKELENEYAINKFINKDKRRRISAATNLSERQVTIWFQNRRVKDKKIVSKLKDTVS

NKX2-6 = target: T1, NKX2-6 (Homo sapiens, UniProt A6NCS4 118-204, R150C)
T1 sequence: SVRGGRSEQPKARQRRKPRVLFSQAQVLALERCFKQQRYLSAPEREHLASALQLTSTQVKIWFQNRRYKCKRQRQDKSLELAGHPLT

HOXD13 [24] = target: HOXD13 (Homo sapiens, UniProt P35453 263-343, T313A)
Chain of HOXD13 (Homo sapiens, UniProt P35453 263-343, T313A) (P35453 263-343 T313A): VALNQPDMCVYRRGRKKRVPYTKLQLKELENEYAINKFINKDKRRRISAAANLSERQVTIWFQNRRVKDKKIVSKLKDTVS

HOXB9 = HOXB9 (Homo sapiens, UniProt P17482 171-250, R186Q)
Chain of HOXB9 (P17482 171-250 R186Q): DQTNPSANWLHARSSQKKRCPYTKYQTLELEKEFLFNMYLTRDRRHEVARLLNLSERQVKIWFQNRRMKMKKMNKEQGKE

Chain of HOXC9 (Homo sapiens, UniProt P31274 178-260, R222W) (P31274 178-260 R222W): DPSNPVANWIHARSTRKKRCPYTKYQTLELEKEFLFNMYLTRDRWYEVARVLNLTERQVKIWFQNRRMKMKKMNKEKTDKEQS
Chain of HOXC9 (Homo sapiens, UniProt P31274 178-260) (P31274 178-260): as the sequence (P31274 178-260 R222W) above, with W45R counted along it
Chain of HOXC9 (Homo sapiens, UniProt P31274 178-260, K195R) (P31274 178-260 K195R): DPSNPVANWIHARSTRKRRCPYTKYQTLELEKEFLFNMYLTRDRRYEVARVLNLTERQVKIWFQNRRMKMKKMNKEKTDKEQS
Chain of HOXC9 (Homo sapiens, UniProt P31274 178-260, R193K) (P31274 178-260 R193K): as the sequence (P31274 178-260 R222W) above, with R16K, W45R counted along it
Chain of HOXB6 (Homo sapiens, UniProt P17509 132-218, K202E) (P17509 132-218 K202E): as the sequence (P17509 132-218) above, with K71E counted along it

## ATGTTAAC
HOXC9 [1]
  binding signal: 11.1 upbm affinity estimate (log intensity, higher = more binding, comparable within an allelic series)
HOXC9 [2]
  binding signal: 11.1 upbm affinity estimate (log intensity, higher = more binding, comparable within an allelic series)
HOXC9 [3]
  binding signal: 11.1 upbm affinity estimate (log intensity, higher = more binding, comparable within an allelic series)

## GAGGGTCC
HOXC9 [1]
  binding signal: 9.32 upbm affinity estimate (log intensity, higher = more binding, comparable within an allelic series)
HOXB6 [4]
  binding signal: 8.91 upbm affinity estimate (log intensity, higher = more binding, comparable within an allelic series)
HOXC9 [2]
  binding signal: 9.31 upbm affinity estimate (log intensity, higher = more binding, comparable within an allelic series)
HOXC9 [3]
  binding signal: 9.32 upbm affinity estimate (log intensity, higher = more binding, comparable within an allelic series)
HOXC9 [5]
  binding signal: 9.63 upbm affinity estimate (log intensity, higher = more binding, comparable within an allelic series)
HOXB6 [6]
  binding signal: 8.74 upbm affinity estimate (log intensity, higher = more binding, comparable within an allelic series)

## ATCTACTA
HOXC9 [1]
  binding signal: 11 upbm affinity estimate (log intensity, higher = more binding, comparable within an allelic series)
HOXC9 [2]
  binding signal: 10.7 upbm affinity estimate (log intensity, higher = more binding, comparable within an allelic series)
HOXC9 [3]
  binding signal: 10.8 upbm affinity estimate (log intensity, higher = more binding, comparable within an allelic series)

## AGGTGGGG
HOXC9 [1]
  binding signal: 9.9 upbm affinity estimate (log intensity, higher = more binding, comparable within an allelic series)
HOXA2 [7]
  binding signal: 7.38 upbm affinity estimate (log intensity, higher = more binding, comparable within an allelic series)
HOXC9 [2]
  binding signal: 9.9 upbm affinity estimate (log intensity, higher = more binding, comparable within an allelic series)
ALX3 [8]
  binding signal: 7.84 upbm affinity estimate (log intensity, higher = more binding, comparable within an allelic series)
HOXC9 [3]
  binding signal: 9.81 upbm affinity estimate (log intensity, higher = more binding, comparable within an allelic series)
HOXA2 [9]
  binding signal: 10.4 upbm affinity estimate (log intensity, higher = more binding, comparable within an allelic series)
ALX3 [10]
  binding signal: 7.86 upbm affinity estimate (log intensity, higher = more binding, comparable within an allelic series)
ALX3 [11]
  binding signal: 7.87 upbm affinity estimate (log intensity, higher = more binding, comparable within an allelic series)
HOXC9 [5]
  binding signal: 9.81 upbm affinity estimate (log intensity, higher = more binding, comparable within an allelic series)
ALX3 [12]
  binding signal: 7.85 upbm affinity estimate (log intensity, higher = more binding, comparable within an allelic series)
HOXA2 [13]
  binding signal: 10.4 upbm affinity estimate (log intensity, higher = more binding, comparable within an allelic series)
ALX3 [14]
  binding signal: 7.82 upbm affinity estimate (log intensity, higher = more binding, comparable within an allelic series)
HOXA2 [15]
  binding signal: 7.26 upbm affinity estimate (log intensity, higher = more binding, comparable within an allelic series)

## CGGGCCAG
HOXC9 [1]
  binding signal: 9.64 upbm affinity estimate (log intensity, higher = more binding, comparable within an allelic series)
HOXC9 [2]
  binding signal: 9.85 upbm affinity estimate (log intensity, higher = more binding, comparable within an allelic series)
MSX2 [16]
  binding signal: 9.53 upbm affinity estimate (log intensity, higher = more binding, comparable within an allelic series)
HOXC9 [3]
  binding signal: 9.73 upbm affinity estimate (log intensity, higher = more binding, comparable within an allelic series)
MSX2 [17]
  binding signal: 9.56 upbm affinity estimate (log intensity, higher = more binding, comparable within an allelic series)
HOXC9 [5]
  binding signal: 9.77 upbm affinity estimate (log intensity, higher = more binding, comparable within an allelic series)
MSX2 [18]
  binding signal: 9.66 upbm affinity estimate (log intensity, higher = more binding, comparable within an allelic series)

## CTCCACGC
HOXC9 [1]
  binding signal: 9.69 upbm affinity estimate (log intensity, higher = more binding, comparable within an allelic series)
HOXC9 [2]
  binding signal: 9.61 upbm affinity estimate (log intensity, higher = more binding, comparable within an allelic series)
MSX2 [16]
  binding signal: 9.56 upbm affinity estimate (log intensity, higher = more binding, comparable within an allelic series)
HOXC9 [3]
  binding signal: 9.6 upbm affinity estimate (log intensity, higher = more binding, comparable within an allelic series)
MSX2 [17]
  binding signal: 9.47 upbm affinity estimate (log intensity, higher = more binding, comparable within an allelic series)
HOXC9 [5]
  binding signal: 9.78 upbm affinity estimate (log intensity, higher = more binding, comparable within an allelic series)
MSX2 [18]
  binding signal: 9.61 upbm affinity estimate (log intensity, higher = more binding, comparable within an allelic series)

## CACGCGGG
HOXC9 [1]
  binding signal: 9.44 upbm affinity estimate (log intensity, higher = more binding, comparable within an allelic series)
HOXA2 [7]
  binding signal: 7.04 upbm affinity estimate (log intensity, higher = more binding, comparable within an allelic series)
HOXC9 [2]
  binding signal: 9.53 upbm affinity estimate (log intensity, higher = more binding, comparable within an allelic series)
HOXC9 [3]
  binding signal: 9.49 upbm affinity estimate (log intensity, higher = more binding, comparable within an allelic series)
HOXA2 [9]
  binding signal: 10.2 upbm affinity estimate (log intensity, higher = more binding, comparable within an allelic series)
HOXC9 [5]
  binding signal: 9.63 upbm affinity estimate (log intensity, higher = more binding, comparable within an allelic series)
HOXA2 [13]
  binding signal: 10.4 upbm affinity estimate (log intensity, higher = more binding, comparable within an allelic series)
HOXA2 [15]
  binding signal: 7.18 upbm affinity estimate (log intensity, higher = more binding, comparable within an allelic series)

## CCCAGGTC
HOXC9 [1]
  binding signal: 9.66 upbm affinity estimate (log intensity, higher = more binding, comparable within an allelic series)
HOXC9 [2]
  binding signal: 9.74 upbm affinity estimate (log intensity, higher = more binding, comparable within an allelic series)
ALX1 [19]
  binding signal: 6.5 upbm affinity estimate (log intensity, higher = more binding, comparable within an allelic series)
HOXC9 [3]
  binding signal: 9.58 upbm affinity estimate (log intensity, higher = more binding, comparable within an allelic series)
ALX1 [20]
  binding signal: 6.45 upbm affinity estimate (log intensity, higher = more binding, comparable within an allelic series)
HOXC9 [5]
  binding signal: 9.65 upbm affinity estimate (log intensity, higher = more binding, comparable within an allelic series)
ALX1 [21]
  binding signal: 6.46 upbm affinity estimate (log intensity, higher = more binding, comparable within an allelic series)

## ACGATAAA
HOXC9 [1]
  binding signal: 11.7 upbm affinity estimate (log intensity, higher = more binding, comparable within an allelic series)
HOXC9 [2]
  binding signal: 11.8 upbm affinity estimate (log intensity, higher = more binding, comparable within an allelic series)
HOXD13 [22]
  binding signal: 10.1 upbm affinity estimate (log intensity, higher = more binding, comparable within an allelic series)
HOXC9 [3]
  binding signal: 11.8 upbm affinity estimate (log intensity, higher = more binding, comparable within an allelic series)
HOXD13 [23]
  binding signal: 10.8 upbm affinity estimate (log intensity, higher = more binding, comparable within an allelic series)

## TCCAGGGA
HOXC9 [1]
  binding signal: 9.73 upbm affinity estimate (log intensity, higher = more binding, comparable within an allelic series)
NKX2-6
  binding signal: 9.47 upbm affinity estimate (log intensity, higher = more binding, comparable within an allelic series)
HOXC9 [2]
  binding signal: 9.67 upbm affinity estimate (log intensity, higher = more binding, comparable within an allelic series)
HOXC9 [3]
  binding signal: 9.68 upbm affinity estimate (log intensity, higher = more binding, comparable within an allelic series)
HOXC9 [5]
  binding signal: 9.68 upbm affinity estimate (log intensity, higher = more binding, comparable within an allelic series)

## ATTTAATA
HOXC9 [1]
  binding signal: 12.4 upbm affinity estimate (log intensity, higher = more binding, comparable within an allelic series)
HOXC9 [2]
  binding signal: 12.5 upbm affinity estimate (log intensity, higher = more binding, comparable within an allelic series)
HOXD13 [22]
  binding signal: 10.9 upbm affinity estimate (log intensity, higher = more binding, comparable within an allelic series)
HOXC9 [3]
  binding signal: 12.4 upbm affinity estimate (log intensity, higher = more binding, comparable within an allelic series)
HOXD13 [23]
  binding signal: 11.9 upbm affinity estimate (log intensity, higher = more binding, comparable within an allelic series)
HOXD13 [24]
  binding signal: 11.8 upbm affinity estimate (log intensity, higher = more binding, comparable within an allelic series)
HOXB9
  binding signal: 11.4 upbm affinity estimate (log intensity, higher = more binding, comparable within an allelic series)
HOXC9 [5]
  binding signal: 11.1 upbm affinity estimate (log intensity, higher = more binding, comparable within an allelic series)

## ATTTGTTC
HOXC9 [1]
  binding signal: 11 upbm affinity estimate (log intensity, higher = more binding, comparable within an allelic series)
HOXA2 [7]
  binding signal: 9.37 upbm affinity estimate (log intensity, higher = more binding, comparable within an allelic series)
HOXC9 [2]
  binding signal: 10.9 upbm affinity estimate (log intensity, higher = more binding, comparable within an allelic series)
HOXC9 [3]
  binding signal: 11 upbm affinity estimate (log intensity, higher = more binding, comparable within an allelic series)
HOXA2 [13]
  binding signal: 10.8 upbm affinity estimate (log intensity, higher = more binding, comparable within an allelic series)
HOXA2 [15]
  binding signal: 9.22 upbm affinity estimate (log intensity, higher = more binding, comparable within an allelic series)

Source: PMC11006913
